# Results published in article PMC4336329 (PLoS ONE, 2015).
# About 14,000 (4.5%) of roughly 310,000 compounds showed an effect of 50% or more. Effects have a minus sign here. Only a selection was taken, and strong results are over-represented in it overall.
# Biological target: human ether-à-go-go-related gene (hERG) potassium channel (human, UniProt Q12809)
# Assay: primary screen, population patch clamp on CHO cells stably expressing hERG; higher = less effect of the substance
# 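Also: peak tail current of the secondary pulse compared with the same well before compound.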
# Sequence of human ether-à-go-go-related gene (hERG) potassium channel (Q12809 whole entry, looked up): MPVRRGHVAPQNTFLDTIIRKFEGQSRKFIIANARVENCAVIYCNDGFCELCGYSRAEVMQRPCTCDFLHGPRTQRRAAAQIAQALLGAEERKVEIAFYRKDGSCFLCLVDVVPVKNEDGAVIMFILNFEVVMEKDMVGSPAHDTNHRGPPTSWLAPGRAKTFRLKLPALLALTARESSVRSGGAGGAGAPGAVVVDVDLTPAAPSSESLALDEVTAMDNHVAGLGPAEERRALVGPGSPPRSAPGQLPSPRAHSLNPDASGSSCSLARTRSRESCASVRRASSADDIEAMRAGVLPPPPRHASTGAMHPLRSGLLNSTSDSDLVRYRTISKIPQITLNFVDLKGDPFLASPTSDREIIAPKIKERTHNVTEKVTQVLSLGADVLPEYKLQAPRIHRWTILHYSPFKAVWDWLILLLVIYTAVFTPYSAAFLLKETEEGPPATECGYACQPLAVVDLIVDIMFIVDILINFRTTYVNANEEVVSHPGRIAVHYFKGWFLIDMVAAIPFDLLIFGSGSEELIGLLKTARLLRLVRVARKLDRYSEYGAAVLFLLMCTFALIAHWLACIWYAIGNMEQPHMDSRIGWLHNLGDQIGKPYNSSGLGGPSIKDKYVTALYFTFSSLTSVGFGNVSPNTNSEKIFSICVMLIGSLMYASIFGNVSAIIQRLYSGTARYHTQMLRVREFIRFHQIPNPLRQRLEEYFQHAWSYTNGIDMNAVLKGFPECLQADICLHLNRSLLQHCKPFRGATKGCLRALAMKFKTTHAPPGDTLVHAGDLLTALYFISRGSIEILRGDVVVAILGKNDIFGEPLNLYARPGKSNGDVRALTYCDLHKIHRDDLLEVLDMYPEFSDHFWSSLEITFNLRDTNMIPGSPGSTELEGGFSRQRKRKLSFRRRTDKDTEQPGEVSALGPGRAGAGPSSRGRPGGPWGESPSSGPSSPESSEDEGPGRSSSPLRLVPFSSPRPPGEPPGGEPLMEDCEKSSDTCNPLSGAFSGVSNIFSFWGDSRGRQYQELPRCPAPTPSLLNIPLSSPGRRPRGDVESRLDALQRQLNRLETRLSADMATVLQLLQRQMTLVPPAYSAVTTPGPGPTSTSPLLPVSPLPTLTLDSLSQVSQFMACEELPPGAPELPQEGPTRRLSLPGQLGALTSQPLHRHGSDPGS
row,SMILES,"hERG current change (%, negative = inhibition) at 10uM [%]"
1,Cc1c(C(=O)OC(C)CCN(C)C)oc2ccccc12.Cl (centres unmarked),-42.8
2,COC(=O)c1ccc(OCC(O)CNC2CCCC2)cc1.Cl (centres unmarked),13.3
3,CCc1ccc(NCc2ccc(OC)c(Cn3ccnc3)c2)cc1,-10.5
4,CCOc1ccc(-c2cc(C)[n+](CCN(CC)CC)c(-c3ccc(OCC)cc3)c2)cc1.[O-][Cl+3]([O-])([O-])[O-],-79.3
5,O=C(N/N=C/c1cccc(OC(=O)c2ccccc2Cl)c1)c1cccnc1,-17
6,Cc1ccc(-n2c(=O)[nH]c3c(oc4ccccc43)c2=O)cc1,-0.961
7,O=C(NC1CC2CCCC(C1)N2Cc1ccccc1)c1ccc([N+](=O)[O-])cc1 (centres unmarked),-81
8,COc1ccc2cc3cc(C(=O)NCCN4CCN(c5ccccc5F)CC4)oc3nc2c1,-15.8
9,CC(C)c1ccc(-c2c(NCCc3ccccc3)c(=O)c2=O)cc1,22.1
10,COc1ccc(NC(=S)N(CCN(C)C)C(C)c2ccncc2)cc1Cl (centres unmarked),-59.9
11,COc1ccccc1NC(=O)COc1ccc(Br)cc1CO,-4.58
12,CCc1cc(=O)oc2cc(C)cc(OCC(=O)N3CCC(C(=O)NC(C)C)(c4ccccc4)CC3)c12,-43.6
13,CC(C)(C)NC(=O)Cn1c(SCC(=O)NCc2cccs2)nc2ccccc21,6.18
14,O=C(c1ccc2c(c1)OCO2)N1CCOCC1,17.5
15,CCN1CCN(CCCNC(=O)c2cc3cc4ccc(OC)cc4nc3o2)CC1,-17.1
16,C=CCOC(=O)C1=C(C)NC(SCC(=O)N(CC)CC)=C(C#N)C1c1ccccc1 (centres unmarked),-21.9
17,CN1CCN(CC(=O)Nc2ccc(Oc3ccccc3)cc2)CC1,-47.5
18,Cc1ccc(C(=O)N2CCN(c3ccc([N+](=O)[O-])c(NCc4ccco4)c3)CC2)cc1,-50.5
19,CCOc1ccc(C(=O)NC(=S)NCCCN2CCOCC2)cc1,-50.1
20,COc1ccc(-c2cn3c(C)c(C(=O)N4CCN(c5ccc(F)cc5)CC4)sc3n2)cc1,1.07
21,CC1(C)Cc2c(C#N)c(NCc3ccco3)nc(-c3ccco3)c2CO1,-8.94
22,COCCCN(C(=S)Nc1cc(C)cc(C)c1)C(C)c1ccncc1 (centres unmarked),-41

row,SMILES,"hERG current change (%, negative = inhibition) at 10uM [%]"
1,CS(=O)(=O)Nc1ccc(S(=O)(=O)N2CCCC2)cc1,8.49
2,Cc1ccsc1C(=O)C1CCCN(Cc2cc(F)ccc2-n2cccn2)C1 (centres unmarked),-82.9
3,CC(C)Cn1c(CN2C(=O)c3ccccc3C2=O)nc2ccccc2c1=O,16.7
4,Cc1cc(Br)c(NC(=O)CN(C)CCOc2ccccc2)c(Br)c1,-19.5
5,c1ccc(CN2CCN(c3nc(-c4ccccc4)nc4ccccc34)CC2)cc1,8.72
6,COc1ccc(NC(=O)C2Cc3cccc(OC)c3O/C2=N\O)cc1 (centres unmarked),6.66
7,C=CCN1C(=O)c2ccccc2C1(O)Cc1ccccc1 (centres unmarked),16.5
8,Cn1c(N)c(C(=O)COC(=O)/C=C/c2ccc(OC(F)F)cc2)c(=O)n(C)c1=O,3.23
9,CCOc1ccccc1C(=O)NCCNC(=O)c1ccccc1OCC,-2.01
10,COc1cc(C2NC(=S)NC(c3ccccc3)=C2C(C)=O)ccc1O (centres unmarked),15.4
11,C=CCN(c1ccccc1)S(=O)(=O)c1cccc(C(=O)NCC(c2cccs2)N2CCOCC2)c1 (centres unmarked),-18.7
12,Cc1sc(NC(=O)c2ccccc2)c(C(c2ccc(Cl)cc2)N2CCN(CCO)CC2)c1C (centres unmarked),-4.47
13,CCOc1cc(C(=O)N2CCCN(C)CC2)cc(OCC)c1OCC,14.8
14,O=C(OCC(=O)N1CCCC1=O)c1ncc(Cl)c(Cl)c1Cl,0.304
15,CS(=O)(=O)N(CC(=O)N1CCOCC1)Cc1ccc(Cl)cc1,4.67
16,CC(C)N1CCc2c(sc(NC(=O)CCS(=O)(=O)c3ccccc3)c2C#N)C1.Cl,-9.63
17,Cc1ccsc1/C=N\NC(=O)c1cc(C(C)(C)C)[nH]n1,-9.77
18,CN(CCNC(=O)CN1CCN(Cc2ccccc2Cl)C1=O)Cc1ccccc1,-30.4
19,COc1ccc(CN2C(=O)COc3ccccc32)cc1,12
20,CC(C)CN(C(=O)COC(=O)c1cccc2ccccc12)c1c(N)n(Cc2ccccc2)c(=O)[nH]c1=O,6.01
21,O=C1NC(=O)N(c2cccc(Cl)c2)C(=O)/C1=C\c1ccc(Sc2nc3ccccc3[nH]2)o1,13.9
22,Cc1cc(C)c(C(CC(=O)c2cccs2)C(C#N)C#N)c(C)c1 (centres unmarked),-23.9

row,SMILES,"hERG current change (%, negative = inhibition) at 10uM [%]"
1,COCCN(CC1CCCN(C2Cc3ccccc3C2)C1)C(=O)CCC(C)=O (centres unmarked),-6.4
2,COc1ccc(C(CNC(=O)c2cc3c(s2)CCC(C)C3)N2CCCC2)cc1 (centres unmarked),-57.7
3,COC(=O)c1ccc(C(=O)OC)c(NC(=S)N2CCC(N3CCCCC3)CC2)c1,-15
4,CSC1=N/C(=C\c2ccc3c(c2)OCO3)C(=O)S1,12.3
5,CC1=NN(Cc2cc(C(C)(C)C)c(O)c(C(C)(C)C)c2)C(=O)C1,17.2
6,Cc1cccc(-n2nnc3c(=O)n(Cc4ccccn4)cnc32)c1,-7.65
7,CC1CCc2cc(F)ccc2N1C(=O)C1(C)CC1(Cl)Cl (centres unmarked),4.51
8,CCNC(=O)/C=C/c1ccccc1[N+](=O)[O-],8.82
9,COCCNC(=O)C1CC(=O)N(c2ccc(OC)cc2)C1c1ccc(OC)cc1 (centres unmarked),9.03
10,Cc1nnc(NC(=O)CN2CCN(Cc3ccc(F)cc3Cl)CC2)s1,8.45
11,CCCOc1ccc(N2CC(C(=O)Nc3ccc(N4CCOCC4)cc3)CC2=O)cc1 (centres unmarked),36
12,COc1ccccc1C1Nc2cccc3cccc(c23)N1,-50.7
13,CCCn1c2ccccc2c2cnn(CC(=O)N3CCOCC3)c(=O)c21,-13.7
14,CCOC(=O)CN(C#N)c1nc(C)cc(C)n1,-7.84
15,O=C(Nc1ncccn1)C1=C(O)c2ccccc2S(=O)(=O)N1Cc1ccccc1,22.8
16,COc1ccccc1CN1CCCC(CNC(=O)c2cccc3ccccc23)C1 (centres unmarked),-47.8
17,Cc1nc(SCC(=O)c2c(N)n(C3CC3)c(=O)[nH]c2=O)[nH]c(=O)c1CCO,17
18,O=C(CSc1nnc(CNC(=O)c2ccco2)o1)Nc1ccccc1,17.2
19,O=C(N/N=C/c1ccc(-c2cccc(C(F)(F)F)c2)o1)c1ccccc1Br,3.21
20,O=C(c1ccco1)N1CCN(C(c2ccccc2F)c2nnnn2Cc2cccs2)CC1 (centres unmarked),-51
21,CCOc1ccc(CN(C)CC(O)COC(c2ccc(OC)cc2)c2ccc(OC)cc2)cc1 (centres unmarked),-77.4
22,CCOC(=O)C1CCCN(C(=O)c2cn(CC(C)C)c(=O)c3cc(OC)c(OC)cc23)C1 (centres unmarked),5.47

row,SMILES,"hERG current change (%, negative = inhibition) at 10uM [%]"
1,O=C(Cn1nc(Cc2ccncc2)c2ccccc2c1=O)N1CCN(C(=O)c2ccco2)CC1,-26.7
2,COc1cccc(NC(=O)CN(C)C(=O)c2ccc(N3CCOCC3)c([N+](=O)[O-])c2)c1,-37.6
3,CCc1cccc(C)c1N(C(=O)Cn1c(=O)[nH]c2ccccc21)C(C)COC (centres unmarked),-4.31
4,CN(C)CCCC1Sc2ccccc2Sc2ccccc21.O=C(O)C(=O)O (centres unmarked),-56.1
5,O=C(CCC(=O)N1CCN(c2cccc(Cl)c2)CC1)N1CCN(c2ccccc2)CC1,-55.6
6,CSc1ccc(CN2CCC(C(=O)NCc3ccc(C)cc3)CC2)cc1.O=C(O)C(=O)O,-87.6
7,Cc1cccc(CN2CCC(Oc3ccc(C(=O)N4CCCCC4)cc3)CC2)c1,-21.9
8,CC(NCC1(N2CCOCC2)CCCCC1)C(=O)Nc1ccc(Cl)cc1Cl.O=C(O)C(=O)O (centres unmarked),-74.6
9,CCc1cc(=O)oc2cc(C)cc(OCC(=O)NCCCN3CCOCC3)c12,-11.1
10,Cc1ccc(-c2nc3ccccc3c(C(=O)NCc3cccs3)c2C)cc1,-5.33
11,O=C(CN1CCN(c2ccccn2)CC1)NCc1cccs1,-26.2
12,C#CCOCCOCCOCCNc1nc(N2CCN(C(=O)CCCCCCCCCCNC(=O)Cn3cc(C[C@@H](C)O)nn3)CC2)nc(N2CCN(C(=O)CCCCCCCCCCNC(=O)[C@H](CCCN=C(N)N)n3cc(C[C@@H](C)CC)nn3)CC2)n1,3.82
13,O=C(CN1C(=O)NC(CCc2ccccc2)C1=O)NC1CC1 (centres unmarked),18.8
14,CC(=O)Nc1ccc(OCC(O)CN2CCCCC2C)cc1.Cl (centres unmarked),3.85
15,COCCNC(=O)c1ccccc1NS(=O)(=O)c1ccc(Br)s1,0.678
16,CN(C)c1ccc(/C=C(\NC(=O)c2ccccc2)C(=O)NCCN2CCOCC2)cc1,-19.9
17,Cc1cccc(C(=O)NNC(=O)c2ccc(O)cc2)c1,-2.31
18,Cc1sc(NC(=O)c2ccco2)c(C(c2ccc(F)cc2)N2CCN(C)CC2)c1C (centres unmarked),-68.1
19,Cc1cc(N2CCN(C(=O)c3ccco3)CC2)n2ncnc2n1,-30.3
20,COc1ccc(NC(=O)CN(C)CC(=O)Nc2ccc(Cl)cc2[N+](=O)[O-])cc1,-48
